Reference: PubChem BioAssay (NCI)
Values joined by “and” are separate entries in the source; they are usually repeats but may differ in a detail not shown here. Equal entries are not always repeated. Compounds without any hit were thinned out: in the full panel of roughly 83,000, 20% have a hit.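 The test compound was applied at a single concentration to cells in 96-well plates for 48 hours, and percent growth was recorded.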 Active and inactive are the calls of the source. How the source made its calls: active means growth percent below 10; inactive means the rest.

How the values were obtained:
Assay in all cases: NCI-60 one-dose screen, 48 h (100 = growth as untreated, 0 = no growth, -100 = all killed)
Settings in all cases: 10 µM unless noted
[1] = tested on: SR leukemia
[2] = tested on: RPMI-8226 leukemia
[3] = tested on: OVCAR-8 ovarian
[4] = tested on: OVCAR-5 ovarian
[5] = tested on: OVCAR-4 ovarian
[6] = tested on: SK-OV-3 ovarian
[7] = tested on: OVCAR-3 ovarian
[8] = tested on: HS 578T breast
[9] = tested on: NCI/ADR-RES ovarian
[10] = tested on: T-47D breast
[11] = tested on: BT-549 breast
[12] = tested on: MDA-MB-435 melanoma
[13] = tested on: SW-620 colon
[14] = tested on: MCF7 breast
[15] = tested on: HCT-116 colon
[16] = tested on: HCC-2998 colon
[17] = tested on: KM12 colon
[18] = tested on: IGROV1 ovarian

Row | SMILES | growth [1] | growth [2] | growth [3] | growth [4] | growth [5] | growth [6] | growth [7] | growth [8] | growth [9] | growth [10] | growth [11] | growth [12] | growth [13] | growth [14] | growth [15] | growth [16] | growth [17] | growth [18]
1 | C/C(CC(C)C)=N/NC(N)=S | 90.9% (inactive) | 73.7% (inactive) | 69% (inactive) | 114% (inactive) | 72.2% (inactive) | 105% (inactive) | 48.1% (inactive) | 96.8% (inactive) | 46.7% (inactive) | 39% (inactive) | 107% (inactive) | 104% (inactive) | 85.4% (inactive) | 21.3% (inactive) | 11.8% (inactive) | 101% (inactive) | 101% (inactive) | –
2 | Clc1ccc(/C=C/c2ccc3ccccc3n2)cc1 | 29% (inactive) and 59.4% (inactive) | 5.44% (active) and 63% (inactive) and 86.9% (inactive) | 28.9% (inactive) and 86.1% (inactive) and 109% (inactive) | 35.6% (inactive) and 92.6% (inactive) and 74.5% (inactive) | 79% (inactive) and 88.3% (inactive) and 86.5% (inactive) | 20.4% (inactive) and 83% (inactive) and 84.6% (inactive) | -20.4% (active) and 106% (inactive) and 92.8% (inactive) | -20% (active) and 168% (inactive) and 96.4% (inactive) | 83.6% (inactive) and 92% (inactive) and 79.4% (inactive) | 18.6% (inactive) and 65.6% (inactive) and 52.5% (inactive) | 58.7% (inactive) and 107% (inactive) and 94.8% (inactive) | -38.5% (active) and 85.2% (inactive) and 92.6% (inactive) | – | 15.1% (inactive) and 65.5% (inactive) and 67.1% (inactive) | – | 7.83% (active) and 104% (inactive) and 91.5% (inactive) | 16.3% (inactive) and 97% (inactive) and 94.7% (inactive) | –
3 | O=C1C2=C(Nc3cc(Cl)ccc3N2)OC1c1c[nH]c2ccc(COc3ccccc3)cc12 (stereo unspecified) | 85.4% (inactive) | 59.3% (inactive) | 46.9% (inactive) | 88.2% (inactive) | 31.8% (inactive) | 26.7% (inactive) | 55.1% (inactive) | 29.6% (inactive) | 51.4% (inactive) | – | 26.7% (inactive) | 84.6% (inactive) | – | 64.2% (inactive) | 72.4% (inactive) | 83.7% (inactive) | 87.1% (inactive) | 65.3% (inactive)
4 | O=[N+]([O-])c1cccc(N=Cc2ccccc2)c1 | 88.4% (inactive) | 101% (inactive) | 93.1% (inactive) | 107% (inactive) | 111% (inactive) | 106% (inactive) | 122% (inactive) | 110% (inactive) | 108% (inactive) | – | 101% (inactive) | 109% (inactive) | – | 102% (inactive) | – | 103% (inactive) | 112% (inactive) | 114% (inactive)
5 | CCCCCCC(C)CC1=C(O)c2ccccc2C(=O)C1=O (stereo unspecified) | 61.7% (inactive) | 37.6% (inactive) | 56.6% (inactive) | 62.4% (inactive) | 46.3% (inactive) | 78% (inactive) | 46.5% (inactive) | 75.3% (inactive) | 50.2% (inactive) | 72.9% (inactive) | – | 42.7% (inactive) | – | 25.9% (inactive) | – | 54.9% (inactive) | 41.2% (inactive) | –
6 | CCc1ccc(OC(=O)CCl)cc1 | 101% (inactive) | 111% (inactive) | 101% (inactive) | 107% (inactive) | 95.6% (inactive) | 112% (inactive) | 104% (inactive) | 110% (inactive) | 103% (inactive) | – | 109% (inactive) | 100% (inactive) | 109% (inactive) | 103% (inactive) | – | 104% (inactive) | 95% (inactive) | 108% (inactive)
7 | NC1=NC(c2ccccc2)N=C(Nc2ccccc2)N1 (stereo unspecified) | 2.95% (active) | 95.5% (inactive) and 130% (inactive) | 97.6% (inactive) and 101% (inactive) | 101% (inactive) and 94.7% (inactive) | 117% (inactive) and 62.4% (inactive) | 94.3% (inactive) and 67.6% (inactive) | 9.87% (active) and -1.56% (active) | 26.1% (inactive) and 42.4% (inactive) | 111% (inactive) and 109% (inactive) | – | – | 18.2% (inactive) and 7.52% (active) | 84.4% (inactive) and 94.5% (inactive) | 13.7% (inactive) and 22% (inactive) | – | 93.6% (inactive) | 26.1% (inactive) and 51.7% (inactive) | 110% (inactive) and 111% (inactive)
8 | COc1ccc([N+](=O)[O-])cc1OC | 89.4% (inactive) and 108% (inactive) | 106% (inactive) | 89.6% (inactive) and 94.5% (inactive) | 101% (inactive) and 98.3% (inactive) | 104% (inactive) | 114% (inactive) and 119% (inactive) | 113% (inactive) and 114% (inactive) | 112% (inactive) and 132% (inactive) | 102% (inactive) and 104% (inactive) | – | 110% (inactive) | 109% (inactive) and 107% (inactive) | 91.8% (inactive) and 110% (inactive) | 87.5% (inactive) and 96.7% (inactive) | 96.5% (inactive) and 102% (inactive) | 105% (inactive) | 109% (inactive) and 120% (inactive) | 111% (inactive) and 109% (inactive)
9 | COC(=O)c1nc(N)nc(C(=O)OC)c1C(=O)c1cccc2ccccc12 | 105% (inactive) | 109% (inactive) | 117% (inactive) | 103% (inactive) | 108% (inactive) | 121% (inactive) | 132% (inactive) | 108% (inactive) | 103% (inactive) | 109% (inactive) | 133% (inactive) | 108% (inactive) | 118% (inactive) | 94.5% (inactive) | 111% (inactive) | 106% (inactive) | 110% (inactive) | –
10 | COCCCNC1=C(C#N)C(=O)NC(c2cccs2)S1 (stereo unspecified) | 113% (inactive) | 122% (inactive) | 113% (inactive) | 109% (inactive) | 93% (inactive) | 101% (inactive) | 118% (inactive) | 112% (inactive) | 110% (inactive) | – | – | 95.9% (inactive) | 113% (inactive) | 89.6% (inactive) | 103% (inactive) | 108% (inactive) | 108% (inactive) | 119% (inactive)
11 | CCN(CC)Cc1cc2[nH]c3c4ccc(Cl)cc4ncc3c2cc1OC | -49.9% (active) and -13.8% (active) | -39.2% (active) | 83.2% (inactive) and 80.6% (inactive) | 98% (inactive) and 98.6% (inactive) | 33.3% (inactive) and -1.1% (active) | 83.8% (inactive) and 105% (inactive) | 87.5% (inactive) | -7.12% (active) and 99.3% (inactive) | 78.1% (inactive) and 102% (inactive) | 99.2% (inactive) and 94.2% (inactive) | 75.1% (inactive) and 82.2% (inactive) | 1.09% (active) and 44% (inactive) | 4.64% (active) and 25.5% (inactive) | 16.5% (inactive) and 64.2% (inactive) | -3.8% (active) and 7.95% (active) | 83.6% (inactive) and 101% (inactive) | 2.32% (active) and 42.7% (inactive) | –
12 | O=[N+]([O-])c1ccc(NC(c2ccccc2)c2ccc3cccnc3c2O)cc1 (stereo unspecified) | 6.12% (active) | 22% (inactive) | 17% (inactive) | 58.9% (inactive) | 22.2% (inactive) | 34.9% (inactive) | 30.7% (inactive) | 35.6% (inactive) | 11.7% (inactive) | 37.2% (inactive) | 39% (inactive) | 32.8% (inactive) | 23.9% (inactive) | 17.3% (inactive) | 28% (inactive) | 29.8% (inactive) | 28% (inactive) | –
13 | CCC/C(=N/NC(N)=O)c1ccco1 | 96.1% (inactive) | 95.2% (inactive) | 98% (inactive) | 91.2% (inactive) | 102% (inactive) | 91.6% (inactive) | 117% (inactive) | 97.5% (inactive) | 100% (inactive) | – | 97.4% (inactive) | 106% (inactive) | – | 92.1% (inactive) | 99.7% (inactive) | 104% (inactive) | 103% (inactive) | 104% (inactive)
14 | Cc1c(Cl)c(C)c(Cc2c(C)c(Cl)c(C)c(Cl)c2O)c(O)c1Cl | 22.7% (inactive) | 10% (inactive) | 11.4% (inactive) | 45.6% (inactive) | 13.9% (inactive) | -6.21% (active) | 5.17% (active) | 12.1% (inactive) | -3.46% (active) | – | 22.6% (inactive) | 7.62% (active) | 17.1% (inactive) | 1.6% (active) | 3.19% (active) | 25.7% (inactive) | 15.7% (inactive) | 38.8% (inactive)
15 | Nc1ccc(Cl)c(S(=O)(=O)O)c1 | 103% (inactive) | 111% (inactive) | 93.3% (inactive) | 95.7% (inactive) | 106% (inactive) | 99.5% (inactive) | 101% (inactive) | 98.8% (inactive) | 103% (inactive) | – | 96% (inactive) | 107% (inactive) | – | 101% (inactive) | 102% (inactive) | 110% (inactive) | 103% (inactive) | 102% (inactive)
